Common to all, as to experiment: DAPPL (digital affinity profiling via proximity ligation, sequencing); 10 mM Tris-HCl pH 7.5, 50 mM NaCl, 1 mM DTT, 4% glycerol, room temperature, 30 min; GST-TFs on glutathione beads, 16-mer random dsDNA library, 0.1% formaldehyde crosslink after washing; high values mean tight binding
One assay concerns the target T1, FEV (Homo sapiens, UniProt Q99581 1-238).
T1 sequence: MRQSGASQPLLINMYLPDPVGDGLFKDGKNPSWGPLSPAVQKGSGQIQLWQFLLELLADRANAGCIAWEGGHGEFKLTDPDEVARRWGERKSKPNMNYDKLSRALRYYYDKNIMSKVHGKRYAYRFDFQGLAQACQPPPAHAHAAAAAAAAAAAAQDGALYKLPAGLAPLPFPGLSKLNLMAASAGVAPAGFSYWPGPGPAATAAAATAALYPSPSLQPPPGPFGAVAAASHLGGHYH
Particulars: protein: recombinant; tags: N-terminal GST; dsDNA, one strand shown. In a few lines: (§1)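 Human transcription factors carrying a GST fusion were produced in yeast, bound to glutathione beads, tagged with DNA barcodes and pooled together with a tag-only sample. Each pool was held with 200 nmole of a random double-stranded 16-mer DNA library in Tris/NaCl/DTT/glycerol buffer for 30 min at room temperature, then washed, crosslinked in 0.1% formaldehyde, proximity-ligated with BsaI/T4 ligase (1 h, 37 °C), PCR-amplified and sequenced on an Illumina NextSeq500. Binding signal is the read frequency of each hexamer for a given factor divided by its frequency in the tag-only sample.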

A further assay addresses ETV5 (Homo sapiens, UniProt P41161 1-510). Particulars: protein: recombinant; tags: N-terminal GST; dsDNA, one strand shown. In a few lines:
as §1

The target in another assay is HSF1 (Homo sapiens, UniProt Q00613 1-529). Particulars: protein: recombinant; tags: N-terminal GST; chain copies: 3; dsDNA, one strand shown. In a few lines: as §1
Another assay deals with T2, SPIC (Homo sapiens, UniProt Q8N5J4 1-248).
T2 sequence: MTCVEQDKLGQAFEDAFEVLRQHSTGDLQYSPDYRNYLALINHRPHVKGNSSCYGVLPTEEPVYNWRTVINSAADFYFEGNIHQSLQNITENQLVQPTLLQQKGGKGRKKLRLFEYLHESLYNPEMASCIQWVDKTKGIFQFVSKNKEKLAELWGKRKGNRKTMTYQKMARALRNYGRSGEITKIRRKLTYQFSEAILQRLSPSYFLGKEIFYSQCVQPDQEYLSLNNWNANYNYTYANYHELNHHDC
Particulars: protein: recombinant; tags: N-terminal GST; dsDNA, one strand shown. In a few lines: as §1

The next assay has as its target ELF4 (Homo sapiens, UniProt Q99607 1-663). Particulars: protein: recombinant; tags: N-terminal GST; dsDNA, one strand shown. In a few lines:
as §1

The target in a further assay is T3, ELK4 (Homo sapiens, UniProt P28324-2 1-405).
T3 sequence: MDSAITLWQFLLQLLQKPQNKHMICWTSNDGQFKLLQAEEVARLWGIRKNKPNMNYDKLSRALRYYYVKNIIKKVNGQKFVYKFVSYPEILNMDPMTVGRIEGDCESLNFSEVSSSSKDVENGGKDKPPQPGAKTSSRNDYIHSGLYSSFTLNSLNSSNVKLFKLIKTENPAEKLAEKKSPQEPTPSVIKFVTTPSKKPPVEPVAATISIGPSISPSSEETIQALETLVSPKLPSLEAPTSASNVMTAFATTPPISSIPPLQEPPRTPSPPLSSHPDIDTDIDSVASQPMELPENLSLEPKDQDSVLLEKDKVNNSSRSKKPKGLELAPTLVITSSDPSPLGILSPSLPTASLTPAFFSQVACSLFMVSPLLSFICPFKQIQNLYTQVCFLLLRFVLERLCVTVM
Particulars: protein: recombinant; tags: N-terminal GST; dsDNA, one strand shown. In a few lines:
as §1

The next assay deals with T4, ETV2 (Homo sapiens, UniProt O00321 1-342).
T4 sequence: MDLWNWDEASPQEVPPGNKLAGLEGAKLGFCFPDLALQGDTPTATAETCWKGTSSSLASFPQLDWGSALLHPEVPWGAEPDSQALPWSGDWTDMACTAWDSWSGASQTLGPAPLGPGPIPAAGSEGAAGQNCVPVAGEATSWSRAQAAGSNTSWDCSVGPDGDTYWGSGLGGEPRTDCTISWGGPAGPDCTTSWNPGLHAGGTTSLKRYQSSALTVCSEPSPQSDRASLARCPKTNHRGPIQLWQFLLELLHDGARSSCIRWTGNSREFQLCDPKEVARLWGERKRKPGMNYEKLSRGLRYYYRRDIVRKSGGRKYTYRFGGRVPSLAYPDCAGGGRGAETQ
Particulars: protein: recombinant; tags: N-terminal GST; dsDNA, one strand shown. In a few lines: as §1

The target in the next assay is T5, ELF3 (Homo sapiens, UniProt P78545 1-371).
T5 sequence: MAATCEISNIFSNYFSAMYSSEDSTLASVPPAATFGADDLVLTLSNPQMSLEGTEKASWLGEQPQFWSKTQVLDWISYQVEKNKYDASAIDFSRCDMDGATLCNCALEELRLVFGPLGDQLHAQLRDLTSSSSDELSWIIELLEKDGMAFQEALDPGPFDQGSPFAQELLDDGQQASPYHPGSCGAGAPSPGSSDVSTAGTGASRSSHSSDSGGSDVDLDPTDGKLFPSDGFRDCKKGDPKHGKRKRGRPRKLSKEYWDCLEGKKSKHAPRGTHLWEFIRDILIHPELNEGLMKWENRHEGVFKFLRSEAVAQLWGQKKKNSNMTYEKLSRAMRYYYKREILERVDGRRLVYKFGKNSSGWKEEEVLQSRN
Particulars: protein: recombinant; tags: N-terminal GST; dsDNA, one strand shown. In a few lines:
as §1

The next assay has as its target CRX (Homo sapiens, UniProt O43186 1-299). Particulars: protein: recombinant; tags: N-terminal GST; dsDNA, one strand shown. In a few lines: as §1
The next assay has as its target ETV1 (Homo sapiens, UniProt P50549 1-477). Particulars: protein: recombinant; tags: N-terminal GST; dsDNA, one strand shown. In a few lines:
as §1

A further assay has as its target T6, ERF (Homo sapiens, UniProt P50548 1-548).
T6 sequence: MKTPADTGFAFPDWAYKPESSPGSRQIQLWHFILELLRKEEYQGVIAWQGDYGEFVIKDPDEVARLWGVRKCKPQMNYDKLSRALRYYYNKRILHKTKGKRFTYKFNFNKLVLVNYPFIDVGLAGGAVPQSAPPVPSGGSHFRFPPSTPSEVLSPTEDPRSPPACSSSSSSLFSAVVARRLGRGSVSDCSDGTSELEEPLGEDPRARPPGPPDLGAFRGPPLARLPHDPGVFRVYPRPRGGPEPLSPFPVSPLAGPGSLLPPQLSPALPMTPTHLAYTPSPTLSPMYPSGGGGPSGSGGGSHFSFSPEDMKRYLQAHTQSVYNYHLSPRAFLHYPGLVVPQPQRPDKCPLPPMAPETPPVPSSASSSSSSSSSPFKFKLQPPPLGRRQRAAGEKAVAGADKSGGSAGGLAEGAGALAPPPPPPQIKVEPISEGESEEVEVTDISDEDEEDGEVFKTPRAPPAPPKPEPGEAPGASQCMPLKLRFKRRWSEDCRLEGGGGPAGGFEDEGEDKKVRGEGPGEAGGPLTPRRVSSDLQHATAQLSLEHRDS
Particulars: protein: recombinant; tags: N-terminal GST; dsDNA, one strand shown. In a few lines: as §1

Another assay has as its target T7, ETV3L (Homo sapiens, UniProt Q6ZN32 1-361).
T7 sequence: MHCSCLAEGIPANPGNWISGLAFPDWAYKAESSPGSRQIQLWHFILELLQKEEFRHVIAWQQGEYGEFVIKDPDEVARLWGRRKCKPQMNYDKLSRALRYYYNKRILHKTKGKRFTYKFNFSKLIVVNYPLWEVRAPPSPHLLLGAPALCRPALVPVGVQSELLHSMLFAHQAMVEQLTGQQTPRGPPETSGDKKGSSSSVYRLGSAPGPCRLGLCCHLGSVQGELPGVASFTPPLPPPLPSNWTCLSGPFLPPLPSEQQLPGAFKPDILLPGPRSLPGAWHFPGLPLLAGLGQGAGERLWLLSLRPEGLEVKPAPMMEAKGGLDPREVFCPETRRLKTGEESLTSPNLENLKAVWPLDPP
Particulars: protein: recombinant; tags: N-terminal GST; dsDNA, one strand shown. In a few lines: as §1

The target in another assay is T8, ETS2 (Homo sapiens, UniProt P15036 1-469).
T8 sequence: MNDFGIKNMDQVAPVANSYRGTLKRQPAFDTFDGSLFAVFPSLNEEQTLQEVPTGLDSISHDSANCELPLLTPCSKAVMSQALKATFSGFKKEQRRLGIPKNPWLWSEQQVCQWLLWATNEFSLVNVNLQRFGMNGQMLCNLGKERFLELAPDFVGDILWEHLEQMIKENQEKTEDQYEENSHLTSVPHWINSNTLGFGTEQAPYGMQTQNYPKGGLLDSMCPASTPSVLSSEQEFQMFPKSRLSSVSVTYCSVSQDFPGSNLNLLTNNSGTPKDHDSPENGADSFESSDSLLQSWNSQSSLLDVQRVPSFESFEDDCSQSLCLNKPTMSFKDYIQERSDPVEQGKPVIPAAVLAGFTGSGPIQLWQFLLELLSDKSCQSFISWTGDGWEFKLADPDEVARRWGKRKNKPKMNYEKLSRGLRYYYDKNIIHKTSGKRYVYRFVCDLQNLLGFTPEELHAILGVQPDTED
Particulars: protein: recombinant; tags: N-terminal GST; dsDNA, one strand shown. In a few lines: as §1

For the next assay, the target named is T9, SPDEF (Homo sapiens, UniProt O95238 1-335).
T9 sequence: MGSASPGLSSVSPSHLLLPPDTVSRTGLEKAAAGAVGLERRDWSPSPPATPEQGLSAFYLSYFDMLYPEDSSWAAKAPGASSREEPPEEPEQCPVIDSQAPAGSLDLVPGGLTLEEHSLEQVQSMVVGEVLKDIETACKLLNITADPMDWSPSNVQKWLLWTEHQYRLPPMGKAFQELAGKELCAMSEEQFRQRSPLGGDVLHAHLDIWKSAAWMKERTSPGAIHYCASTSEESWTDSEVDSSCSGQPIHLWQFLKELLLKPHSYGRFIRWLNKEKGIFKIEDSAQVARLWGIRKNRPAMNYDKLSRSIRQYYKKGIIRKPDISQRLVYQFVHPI
Particulars: protein: recombinant; tags: N-terminal GST; dsDNA, one strand shown. In a few lines: as §1

A further assay deals with T10, ETV7 (Homo sapiens, UniProt Q9Y603 1-341).
T10 sequence: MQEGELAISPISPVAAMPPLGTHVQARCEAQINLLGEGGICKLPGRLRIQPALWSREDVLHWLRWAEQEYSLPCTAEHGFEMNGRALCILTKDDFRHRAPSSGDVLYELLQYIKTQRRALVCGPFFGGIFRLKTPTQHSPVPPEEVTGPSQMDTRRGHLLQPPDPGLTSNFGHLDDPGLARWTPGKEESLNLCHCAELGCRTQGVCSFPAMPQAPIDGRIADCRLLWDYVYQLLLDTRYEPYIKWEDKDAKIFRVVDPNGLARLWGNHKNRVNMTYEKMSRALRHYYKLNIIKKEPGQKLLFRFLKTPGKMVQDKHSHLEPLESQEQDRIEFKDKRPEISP
Particulars: protein: recombinant; tags: N-terminal GST; dsDNA, one strand shown. In a few lines:
as §1

The target of a further assay is T11, ELF5 (Homo sapiens, UniProt Q9UKW6-2 1-255).
T11 sequence: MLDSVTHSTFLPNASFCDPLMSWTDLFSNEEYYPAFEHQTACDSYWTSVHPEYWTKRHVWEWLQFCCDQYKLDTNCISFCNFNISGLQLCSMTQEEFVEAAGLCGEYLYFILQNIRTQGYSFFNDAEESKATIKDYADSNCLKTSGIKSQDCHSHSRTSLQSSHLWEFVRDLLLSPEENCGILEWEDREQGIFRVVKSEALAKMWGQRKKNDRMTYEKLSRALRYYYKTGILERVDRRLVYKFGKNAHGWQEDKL
Particulars: protein: recombinant; tags: N-terminal GST; dsDNA, one strand shown. In a few lines:
as §1

For another assay, the target named is T12, ETV3 (Homo sapiens, UniProt P41162-2 1-143).
T12 sequence: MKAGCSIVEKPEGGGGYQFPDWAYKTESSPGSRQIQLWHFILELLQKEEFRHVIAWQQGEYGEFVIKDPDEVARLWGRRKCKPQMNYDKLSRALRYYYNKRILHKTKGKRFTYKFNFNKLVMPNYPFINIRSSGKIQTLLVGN
Particulars: protein: recombinant; tags: N-terminal GST; dsDNA, one strand shown. In a few lines:
as §1

In a further assay the target is ETV6 (Homo sapiens, UniProt P41212 1-452). Particulars: protein: recombinant; tags: N-terminal GST; dsDNA, one strand shown. In a few lines:
as §1

CRX, sequence (O43186 whole entry): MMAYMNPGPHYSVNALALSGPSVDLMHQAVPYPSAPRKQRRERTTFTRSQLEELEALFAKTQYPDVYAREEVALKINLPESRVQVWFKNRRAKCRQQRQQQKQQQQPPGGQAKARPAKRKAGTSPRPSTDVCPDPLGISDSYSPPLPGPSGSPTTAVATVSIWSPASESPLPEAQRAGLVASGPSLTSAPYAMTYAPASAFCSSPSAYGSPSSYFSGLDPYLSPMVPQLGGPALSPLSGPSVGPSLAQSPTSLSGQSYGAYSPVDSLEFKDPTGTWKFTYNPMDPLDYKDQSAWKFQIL
HSF1, sequence (Q00613 whole entry): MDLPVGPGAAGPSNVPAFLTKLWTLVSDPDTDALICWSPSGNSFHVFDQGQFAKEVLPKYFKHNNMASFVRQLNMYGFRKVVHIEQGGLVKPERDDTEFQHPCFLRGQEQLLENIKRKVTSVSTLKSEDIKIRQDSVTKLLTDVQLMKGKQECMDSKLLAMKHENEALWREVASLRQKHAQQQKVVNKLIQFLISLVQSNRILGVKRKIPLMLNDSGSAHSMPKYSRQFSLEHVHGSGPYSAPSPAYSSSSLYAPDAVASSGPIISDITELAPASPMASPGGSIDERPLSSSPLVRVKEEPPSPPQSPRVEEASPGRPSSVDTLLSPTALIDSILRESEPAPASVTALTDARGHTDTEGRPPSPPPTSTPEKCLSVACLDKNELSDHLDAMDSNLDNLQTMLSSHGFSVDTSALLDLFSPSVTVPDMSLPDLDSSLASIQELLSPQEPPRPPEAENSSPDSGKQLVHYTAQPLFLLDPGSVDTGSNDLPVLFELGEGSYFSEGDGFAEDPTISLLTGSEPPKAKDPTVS
ETV6, sequence (P41212 whole entry): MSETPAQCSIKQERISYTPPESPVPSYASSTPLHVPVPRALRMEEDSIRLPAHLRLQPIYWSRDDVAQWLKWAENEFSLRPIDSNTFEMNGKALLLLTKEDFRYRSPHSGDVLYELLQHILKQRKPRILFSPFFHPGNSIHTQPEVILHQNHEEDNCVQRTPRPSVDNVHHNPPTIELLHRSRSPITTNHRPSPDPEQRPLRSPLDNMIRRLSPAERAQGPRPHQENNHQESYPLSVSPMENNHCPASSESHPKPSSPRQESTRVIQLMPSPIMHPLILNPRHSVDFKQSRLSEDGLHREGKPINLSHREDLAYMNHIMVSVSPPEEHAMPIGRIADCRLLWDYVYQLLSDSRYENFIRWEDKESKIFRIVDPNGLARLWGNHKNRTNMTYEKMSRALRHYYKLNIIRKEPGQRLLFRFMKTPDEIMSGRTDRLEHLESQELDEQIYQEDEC
ELF4, sequence (Q99607 whole entry): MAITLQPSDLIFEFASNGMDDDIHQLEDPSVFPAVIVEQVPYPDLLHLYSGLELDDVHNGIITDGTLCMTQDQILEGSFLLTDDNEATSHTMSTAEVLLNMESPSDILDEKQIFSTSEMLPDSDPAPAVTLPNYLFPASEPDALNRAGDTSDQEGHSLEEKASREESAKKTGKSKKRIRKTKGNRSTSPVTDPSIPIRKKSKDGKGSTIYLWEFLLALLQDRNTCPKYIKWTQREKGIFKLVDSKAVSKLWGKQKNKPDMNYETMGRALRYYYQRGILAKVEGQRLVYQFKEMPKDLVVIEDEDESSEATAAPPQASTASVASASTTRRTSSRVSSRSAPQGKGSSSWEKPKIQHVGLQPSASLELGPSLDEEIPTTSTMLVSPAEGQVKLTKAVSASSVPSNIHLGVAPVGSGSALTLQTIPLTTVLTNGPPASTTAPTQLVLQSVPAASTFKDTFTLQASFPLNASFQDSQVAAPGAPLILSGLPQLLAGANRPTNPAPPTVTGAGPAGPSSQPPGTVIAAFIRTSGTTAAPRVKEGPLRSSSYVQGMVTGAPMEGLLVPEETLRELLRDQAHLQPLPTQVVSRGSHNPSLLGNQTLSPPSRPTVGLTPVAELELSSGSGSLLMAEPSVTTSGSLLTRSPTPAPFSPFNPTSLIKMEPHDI
ETV5, sequence (P41161 whole entry): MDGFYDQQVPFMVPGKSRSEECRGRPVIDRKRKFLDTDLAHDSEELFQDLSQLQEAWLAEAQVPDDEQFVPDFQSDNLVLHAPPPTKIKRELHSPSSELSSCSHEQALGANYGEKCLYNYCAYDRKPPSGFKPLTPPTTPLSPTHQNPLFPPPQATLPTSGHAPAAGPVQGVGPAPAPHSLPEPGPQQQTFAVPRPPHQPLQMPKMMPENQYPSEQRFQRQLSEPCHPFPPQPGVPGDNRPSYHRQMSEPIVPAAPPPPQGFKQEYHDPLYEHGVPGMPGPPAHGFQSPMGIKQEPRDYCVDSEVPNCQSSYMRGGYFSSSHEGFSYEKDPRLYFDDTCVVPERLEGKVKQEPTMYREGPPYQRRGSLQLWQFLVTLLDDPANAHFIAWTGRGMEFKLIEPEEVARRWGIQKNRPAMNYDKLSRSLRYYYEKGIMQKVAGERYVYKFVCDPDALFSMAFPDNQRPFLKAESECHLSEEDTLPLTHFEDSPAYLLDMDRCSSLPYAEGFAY
ETV1, sequence (P50549 whole entry): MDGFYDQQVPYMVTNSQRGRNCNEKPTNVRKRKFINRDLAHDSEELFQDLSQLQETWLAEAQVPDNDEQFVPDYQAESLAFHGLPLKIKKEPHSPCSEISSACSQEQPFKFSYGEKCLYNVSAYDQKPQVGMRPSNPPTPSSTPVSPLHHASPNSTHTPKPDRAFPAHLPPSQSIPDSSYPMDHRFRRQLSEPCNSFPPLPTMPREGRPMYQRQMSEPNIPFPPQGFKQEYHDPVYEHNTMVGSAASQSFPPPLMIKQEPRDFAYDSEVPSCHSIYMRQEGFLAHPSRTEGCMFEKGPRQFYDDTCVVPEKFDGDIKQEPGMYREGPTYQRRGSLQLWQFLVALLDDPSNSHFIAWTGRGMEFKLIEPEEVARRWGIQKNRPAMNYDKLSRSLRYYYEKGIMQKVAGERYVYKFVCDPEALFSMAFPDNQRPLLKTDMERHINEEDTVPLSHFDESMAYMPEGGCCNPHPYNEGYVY

Turning to ATCTGG, the binding signal with FEV was 1.23 fold enrichment (6-mer frequency, TF over GST control); with ETV5 it was 1.11 fold enrichment (6-mer frequency, TF over GST control); with HSF1, 2.08 fold enrichment (6-mer frequency, TF over GST control); with SPIC it was 1.1 fold enrichment (6-mer frequency, TF over GST control); in the assay with ELF4 it was 1.22 fold enrichment (6-mer frequency, TF over GST control); with ELK4, 1.31 fold enrichment (6-mer frequency, TF over GST control). For the same sequence, the binding signal is 1.23 fold enrichment (6-mer frequency, TF over GST control) with ETV2; 1.23 fold enrichment (6-mer frequency, TF over GST control) with ELF3; 1.65 fold enrichment (6-mer frequency, TF over GST control) with CRX; 1.24 fold enrichment (6-mer frequency, TF over GST control) in the assay with ETV1; 1.25 fold enrichment (6-mer frequency, TF over GST control) in the assay with ERF; 1.2 fold enrichment (6-mer frequency, TF over GST control) with ETV3L. The binding signal is 1.11 fold enrichment (6-mer frequency, TF over GST control) in the assay with ETS2; 1.06 fold enrichment (6-mer frequency, TF over GST control) with SPDEF; 1.14 fold enrichment (6-mer frequency, TF over GST control) in the assay with ETV7; 1.11 fold enrichment (6-mer frequency, TF over GST control) with ELF5; 1.16 fold enrichment (6-mer frequency, TF over GST control) with ETV3; 1.1 fold enrichment (6-mer frequency, TF over GST control) in the assay with ETV6.

Values taken from PMC7862700, “An all-to-all approach to the identification of sequence-specific readers for epigenetic DNA modifications on cytosine”.
